Data as given in PubChem BioAssay AID2315 (National Center for Advancing Translational Sciences (NCATS), 2010).
The whole screen tested about 290,000 compounds, of which about 27,000 (9.3%) were called active. What follows is part of a selection rich in actives, with near analogues and random picks from the rest. Values without a mark were called inactive. Rule as the data show it: active = inhibition mostly above about 28% (no sharp cut-off); inactive = mostly below about 43%.

Test: A qHTS for Small Molecule Inhibitors of Shiga Toxin; also: 0% is about no effect
Conditions: Vero cells, Shiga toxin protein synthesis inhibition reporter; at 38.7 µM, hits give high values

| Compound | inhibition |
| --- | --- |
| Cc1ccc(-n2c(SCC(=O)N3CCC(C(=O)O)CC3)nc3ccccc3c2=O)cc1C | 45.4% (active) |
| COc1ccc(/C(C)=N/N2CCOCC2)c(O)c1 | 47.1% (active) |
| O=C(NCCC1=CCCCC1)C1CCN(Cc2cnn(-c3ccccc3)c2-n2cccc2)CC1 | 31% |
| CCNS(=O)(=O)c1ccc(CCC(=O)N2CCN(c3ccc(OC)cc3)CC2)cc1 | 13.1% |
| COC(=O)CSc1nc(C)c2ccc(OC)cc2n1 | 44.6% (active) |
| O=C(Nc1ccccc1)Nc1ccccc1C(=O)NCc1ccco1 | 17.2% |
| O=C(NCc1cccc(C(F)(F)F)c1)c1cccc(S(=O)(=O)N2CCN(Cc3ccccc3)CC2)c1 | -21.6% |
| O=C(CCl)NNc1nc(-c2ccccc2)c2cc(Cl)ccc2n1 | -6.68% |
| O=C(NCCCN1CCOCC1)c1cc(-c2cccc(O)c2)on1 | 23.1% |
| COC(=O)CSc1nc(C2CC2)nc2ccccc12 | -5.63% |
| CCOC(=O)NNC(=O)c1ccc(Cl)cc1 | 11.6% |
| COc1cccc(CNc2ncc(-c3ccccc3)n2C)c1 | 20.5% (active) |
| Cn1c(CCN2CCCCCC2)nc2cc(NC(=O)Nc3ccccc3)ccc21 | 73.3% (active) |
| CC(C)(C)NC(=O)NC(=O)COC(=O)C1c2ccccc2Oc2ccccc21 | -5.17% |
| COc1ccc(OC)c(/C=C/C(=O)OCC(=O)Nc2ccc3c(c2)OCCO3)c1 | -11% |
| COc1ccc(C(=O)NCC(=O)N/N=C/c2cccnc2)cc1 | -9.22% |
| CCCCC(=O)NCc1ccc(F)cc1 | 21.3% |
| O=C(Nc1ccc(C(=O)N2CCCCC2)cc1)c1cccc([N+](=O)[O-])c1 | 27.3% |
| CCOC(=O)N1CCN(C(=O)c2ccc3c(=O)n(CCc4ccc(OC)c(OC)c4)c(=O)[nH]c3c2)CC1 | -3.86% |
| Cc1ccc(C(=O)N/C(=C/c2cccnc2)C(=O)O)cc1 | 14.9% |
| COc1ccc(-c2nnc(SC(=O)N3c4ccccc4Sc4ccccc43)o2)cc1 | 18.6% |
| COc1cc(CCC(=O)OCC(=O)Nc2cccc(S(N)(=O)=O)c2)cc(OC)c1OC | -3.91% |

| Compound | inhibition |
| --- | --- |
| CN(C)CCN=c1cc(-c2ccccc2)oc2ccc(Cl)cc12 | 129% (active) |
| COc1ccc(Nc2nc(=O)[nH]nc2C)cc1 | 16.1% |
| COC(=O)[C@H](Cc1ccccc1)NC(=O)N1CC(C)OC(C)C1 (some centres undefined) | -8.27% |
| CC(C)c1cc(C(N)=O)c(NC(=O)c2cccc(COc3ccc(Br)cc3)c2)s1 | 199% (active) |
| O=C(NCc1ccc2c(c1)OCO2)C(=O)NCC1OCCN1S(=O)(=O)c1ccc(F)cc1 (centres undefined) | -4.86% |
| CCCC(=O)Nc1ccc(C(=O)N/N=C/c2ccc[nH]2)cc1 | 13% |
| O=C(O)CC(c1ccccc1F)N1Cc2ccccc2C1=O (centres undefined) | -12% |
| CC1CN(C(=O)CCC(=O)NC2CCN(Cc3ccccc3)CC2)c2ccccc2O1 (centres undefined) | 10.3% |
| O=C(c1cc(-c2ccncc2)nc2ccccc12)N1CCC2(CC1)OCCO2 | 11.7% |
| Cn1c2ccccc2c(=O)c2c(=O)n(Cc3ccco3)c(COc3ccccc3)nc21 | 8.54% |
| O=[N+]([O-])c1ccccc1/C=C/CN1CCC(O)CC1 | -7.66% |
| O=C(Cn1nc(C(=O)O)c2ccccc2c1=O)Nc1ccc(F)cc1 | -3.59% |
| Cc1ccccc1/C=C\c1nc(O)c([N+](=O)[O-])c(=O)[nH]1 | -14.2% |
| COc1ccc(C(=O)NC(=S)Nc2ccc(N3CCCC3)cc2)cc1OC | 11.5% |
| O=C(NCCc1c[nH]c2ccccc12)c1cc2ccccc2oc1=O | 121% (active) |
| OCCCN1c2ccccc2Nc2nnc(-c3ccccc3)cc21 | 57.2% (active) |
| COc1cccc(C2CC(c3cccs3)=NN2C(=O)CSC2=NCCS2)c1OC (centres undefined) | -5.1% |
| CSc1ccccc1NC(=O)c1cc(C2CC2)on1 | 19.8% (active) |
| COc1ccc(CNC(=O)CSc2n[nH]c(N)n2)cc1OC | 0.155% |
| S=c1[nH]nc(CSCc2ccc(Cl)cc2Cl)n1-c1ccccc1 | -6.51% |
| O=C(N/N=C\c1ccc(Br)cc1)c1ccc(Cn2cccn2)o1 | 26.8% |
| COC(=O)c1sccc1NC(=O)c1csc2c1CCCC2 | 92.6% |

| Compound | inhibition |
| --- | --- |
| O=C1CCN(Cc2ccccc2)CCN1[C@H](CSc1ccccc1)c1ccccc1 | 11% |
| CC(=O)c1sc(NC(=O)c2ccc(C)cc2)nc1C | 107% (active) |
| O=C(O)c1ccc(N/N=C/c2ccc3ncccc3c2)cc1 | 45.9% (active) |
| COc1ccc(OC(C)C(=O)NCCc2nc3ccccc3[nH]2)cc1 (centres undefined) | -1.88% |
| O=C(CN(CC1CCCO1)C(=O)CNS(=O)(=O)c1ccc(Cl)cc1)NCc1ccccc1 (centres undefined) | -14% |
| O=C(c1ccco1)N1CCN(c2cccc(Cl)c2)CC1 | 24.3% (active) |
| COc1ccc(C(C)NC(=S)NC2CCCCC2)cc1OC (centres undefined) | -35.1% |
| Cn1c(SCC(=O)c2ccc(F)cc2)nnc1-c1ccccn1 | 21.4% |
| Cc1cc(NC(=O)[C@H](C)NC(=O)c2ccco2)ccc1Br | 4.7% |
| CCOC(=O)CSc1nnc(NC(=O)C2CC(=O)N(c3ccc(F)cc3)C2)s1 (centres undefined) | -11.5% |
| COc1ccc(C2=NN(c3nc4ccccc4s3)C(=O)C2)cc1 | 72.3% (active) |
| CN(C)CCN(C(=O)C1=COCCO1)c1nc2ccc(Cl)cc2s1 | 128% (active) |
| CCOC(=O)c1cccc(NS(=O)(=O)c2c(C(=O)N3CCCCCC3)c(C)n(C)c2C)c1 | -9.67% |
| CC(=O)Nc1ccc(S(=O)(=O)N(C)CC(=O)NCCC2=CCCCC2)cc1 | -23.7% |
| Cc1ccc(-c2csc(N(Cc3ccco3)C(=O)c3cccs3)n2)cc1 | 18.8% |
| COc1ccc(C(=O)Nc2cc(C)c(NC(=O)c3ccccc3OC)cn2)cc1 | 37% |
| Cc1cccc(C(=O)N2CCCC(Nc3ccc(C(C)C)cc3)C2)n1 (centres undefined) | 19.6% |
| O=C(CCC(=O)n1ncc2ccccc21)NCc1ccccc1Cl | -2.08% |
| COc1ccc(-c2nc3c(c(SCC(=O)Nc4ccc(C(=O)O)cc4)n2)Cc2ccccc2O3)cc1 | 18.2% |
| CCn1c(SCc2ccccc2)nc2cc(OC)c(OC)cc2c1=O | -6.05% |
